MEX-5 binding = MEX-5 zinc finger RNA-binding disruptors – biochemical, C. elegans, fluorescence polarization, MLPCN library, primary screen; Zinc finger protein mex-5 (Caenorhabditis elegans), Q9XUB2; MEX-5/FITC-TCR2 RNA binding; active compounds read low; activity score (negative = inhibition of binding), % at 10 µM; 0.38% of 300,000 active;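 active = inhibition past about -25% in most replicates, and total fluorescence under double the plate's negative control median, limit read from the data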;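 note: 0% = DMSO and -100% = 5 µM competing unlabeled TCR2 RNA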
LANA-H2A inh = blockers of LANA interaction with H2A/H2B – biochemical, FP readout, HTS, primary screen. Protein LANA1 (Human herpesvirus 8 type P (isolate GK18)), Q9QR71. cell-free LANA-H2A/H2B peptide, fluorescence polarization. inhibition, % (test concentration not listed). 0.6% of 320,000 active. AID 2629, 2010; in the data active = inhibition mostly above about 10%, no sharp cut-off; inactive = mostly below about 6.7%
GLD-1 TGE inh = GLD-1/TGE RNA complex disruptors, primary screen, biochemical, fluorescence polarization; inhibition, % at 5.96 µM; purified GLD-1 + fluorescein TGE RNA; Female germline-specific tumor suppressor gld-1 (Caenorhabditis elegans), Q17339; 0.44% of 320,000 active;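 active = percent inhibition above a per-plate cutoff, the plate mean of test compounds plus 3 SD, cut at about 30% in these data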;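 note: 0% = DMSO wells with GLD-1 and probe and 100% = wells lacking GLD-1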
CR mimetic SO = reduction of superoxide in aged yeast, primary screen, HTS; S. cerevisiae aged cells, superoxide DHE fluorescence; active compounds read low; superoxide response (% of plate mean), % at 10 µM; 0.18% of 330,000 active;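 active = superoxide response under a set limit, about three screen SD below normal, cut at about 65% in these data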;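 note: yeast aged for seven days with compound at 30 °C before DHE staining; 100% = average MFI of all compound-treated wells on the plate with controls excluded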
Bcl-xL primary = inhibitors of human Bcl-xL, primary screen, biochemical, fluorescence polarization, HTS; AID 2129, 2009; 0.7% of 320,000 active; inhibition, % at 10.9 µM; GST-Bcl-xL / FITC-Bim BH3 peptide fluorescence polarization;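 active = inhibition above the mean of all tested compounds plus 3 SD, cutoff set per campaign, cut at about 30% in these data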;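 note: 0% = DMSO wells and 100% = unlabeled Bim-BH3 peptide competitor; inhibitors lower millipolarization by displacing the labeled peptide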
Target sequence (Q07817 whole entry, looked up): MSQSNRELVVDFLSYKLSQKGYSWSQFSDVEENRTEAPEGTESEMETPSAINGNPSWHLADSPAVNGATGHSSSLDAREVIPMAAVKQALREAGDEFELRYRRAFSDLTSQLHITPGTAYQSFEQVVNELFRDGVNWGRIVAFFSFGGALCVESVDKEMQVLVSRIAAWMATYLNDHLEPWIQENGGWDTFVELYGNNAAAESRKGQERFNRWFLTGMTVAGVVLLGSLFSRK
MCL1 BIM primary = inhibitors of MCL1 binding to BIM-BH3, primary screen, biochemical, fluorescence polarization | 0.68% of 320,000 active | inhibition, % at 10.9 µM | Induced myeloid leukemia cell differentiation protein Mcl-1 (Homo sapiens), Q07820 | GST-MCL1 / FITC-Bim-BH3 fluorescence polarization | AID 2057, 2009;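 active = inhibition above the mean inhibition of all tested compounds plus 3 SD, set per campaign, cut at about 40% in these data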;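 note: 0% = DMSO wells and 100% = unlabeled Bim-BH3 peptide control; higher means more loss of mP so more displacement of Bim peptide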
Target sequence (Q07820 whole entry, looked up): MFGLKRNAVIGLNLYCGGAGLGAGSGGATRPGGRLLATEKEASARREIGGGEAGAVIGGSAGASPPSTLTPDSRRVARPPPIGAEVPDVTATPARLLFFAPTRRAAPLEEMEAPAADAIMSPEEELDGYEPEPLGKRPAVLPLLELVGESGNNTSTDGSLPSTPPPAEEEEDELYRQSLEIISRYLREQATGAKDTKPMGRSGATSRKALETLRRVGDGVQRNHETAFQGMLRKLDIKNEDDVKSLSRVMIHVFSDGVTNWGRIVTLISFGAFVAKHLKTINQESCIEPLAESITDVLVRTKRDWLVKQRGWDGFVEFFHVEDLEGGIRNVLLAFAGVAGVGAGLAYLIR
Numbers without * were called inactive; i = inactive; ? = inconclusive; · = not tested or not shown. The list is not random: actives were taken first. Their share in the collection is about 1.9%.

SMILES | MEX-5 binding | LANA-H2A inh | GLD-1 TGE inh | CR mimetic SO | Bcl-xL primary | MCL1 BIM primary
Cc1cccc(S(=O)(=O)C(C#N)c2nc3ccccc3nc2N2CC(C)OC(C)C2)c1 (stereo unspecified) | ? | 0 | 22 | 85 | 10 | 14
CCCCCCc1cc2cc(-c3nnc(-c4ccccc4O)o3)c(=O)oc2cc1O | 1 | -3 | -117 | 103 | -50 | -102
COc1cc(NC(=S)N2CCN(C)CC2)cc(OC)c1 | 2 | 9.7* | -5 | 104 | -12 | -16
COc1ccc(C(CC(=O)c2ccccc2)CC(=O)c2ccccc2)cc1OC | 1 | -2 | 4 | 82 | 4 | 4
O=C(CN1C(=O)c2ccccc2S1(=O)=O)Nc1ncc(Cl)cc1Cl | · | 12 | 57* | 108 | · | ·
CCN(CCCc1ccccc1)CCCc1ccccc1 | -2 | 38* | -2 | 103 | 5 | 4
CCOC(=O)COc1ccc(Br)cc1C1NC(=O)NC(C)=C1C(=O)NCc1ccccc1 (stereo unspecified) | 0 | 67* | 5 | 96 | 2 | 6
CCOc1ccc(NC(=O)CN(C)C(=O)COc2cccc3c2OC(C)(C)C3)cc1OCC | · | 0 | -3 | 89 | -8 | -9
Cc1nnsc1C(=O)N/N=C/c1ccc2ccccc2c1O | -2 | 12 | -57 | 108 | 75* | 84*
CCOC(=O)C1(Cc2ccccc2)CCN(Cc2cnc(N3CCOCC3)s2)CC1 | 0 | 53* | 2 | 106 | 5 | 2
COc1ccc(Cl)cc1NC(=O)COC(=O)C1=NNC(=O)CC1 | · | 3 | -3 | 105 | · | ·
COC(=O)CCCC1=CC2=C(c3ccccc3)C(=O)C(C)(OC(=O)C3CCCC3)C(=O)C2=CN1Cc1ccco1 (stereo unspecified) | -5 | 2 | 11 | 105 | 14 | 10
O=C(CSc1nc2nn(-c3ccccc3)c(=O)c-2c2n1CCCCC2)c1ccc(OC(F)F)cc1 | · | -5 | 5 | 78 | · | ·
CC(NS(=O)(=O)c1cccc(C(=O)NCc2ccncc2)c1)c1ccccc1 (stereo unspecified) | · | i | 11 | 92 | 3 | -3
O=C(O)C1=CC(=C(c2ccc(O)c(C(=O)O)c2)c2ccc(O)c(C(=O)O)c2)C=CC1=O | · | 13 | 92* | 96 | 76* | 108*
Cc1cccc(N(Cc2ccccc2)C(=O)C2CCN(C(=O)c3ccccc3C)CC2)c1 | · | -3 | 3 | 128 | 2 | 4
CC(C)(C)c1ccc(CSc2ccc(S(=O)(=O)N3CCOCC3)cn2)cc1 | · | · | 3 | 98 | 5 | 1
Fc1ccc(Br)cc1C1C=C(c2ccc(Br)s2)Nc2ncnn21 (stereo unspecified) | -2 | 2 | 19 | 123 | 38* | -2
O=C1ON=C(c2ccccc2)/C1=C/c1ccc(OS(=O)(=O)c2ccccc2)cc1 | · | 121* | 7 | 84 | 9 | 5
COc1ccc(S(=O)(=O)Nc2cc(S(=O)(=O)N3CCOCC3)ccc2OC)cc1 | · | -9 | 5 | 85 | · | ·
Clc1ccc(/C=C/c2nc3ccccc3[nH]2)cc1 | 4 | -2 | 3 | 87 | 0 | 2
COc1ccc(-c2cccc(NC(=O)c3ccc4c(c3)OCO4)c2)nn1 | 1 | 1 | 3 | 120 | 0 | -3
Cc1cccc(-c2nc(C#N)c(N3CCC(C)CC3)o2)c1 | 0 | 2 | · | 98 | · | ·
Cc1[nH]c2ccccc2c1N=Nc1ccc(F)cc1 | · | -4 | 6 | 94 | 5 | 4
COc1ccc(NC(=O)/C=C/c2ccco2)cn1 | -4 | 2 | 10 | 96 | 12 | 16
SMILES | MEX-5 binding | LANA-H2A inh | GLD-1 TGE inh | CR mimetic SO | Bcl-xL primary | MCL1 BIM primary
CCN1C(=C(C#N)C#N)C=Cc2cc(C)ccc21 | 0 | 8 | 41* | 105 | 25 | 18
N#Cc1c(-c2ccccc2)cc(-c2cccs2)nc1SCC(=O)O | 3 | 5 | -1 | 100 | 10 | 10
C/C(CC(=O)Nc1ccc(F)cc1)=N\NC(=O)Cc1csc(N)n1 | -1 | -6 | 3 | 64* | -3 | 2
Cc1ccc(-c2nc3s/c(=C\c4ccco4)c(=O)n3n2)cc1 | -1 | 8 | 7 | 106 | 9 | 18
Cc1cccc(-c2nnc(SCC(=O)NC3CC3)n2C)c1 | 1 | 12* | 4 | 90 | -1 | 4
COc1cccc(CN(CC(=O)NCC2CCCO2)C(=O)CNS(=O)(=O)c2ccccc2)c1 (stereo unspecified) | 1 | -3 | -1 | 96 | -3 | 4
CN1CCc2c(sc(N)c2C(=O)O)C1 | -9 | -1 | 13 | 88 | 31* | 29
O=C(CCSc1nc2ccccc2s1)N/N=C/c1c(O)ccc2ccccc12 | -46* | 4 | -3 | 98 | 1 | 2
Cc1cc(C(=O)CS(=O)(=O)c2ccc(F)cc2)cc(C)c1O | 1 | 1 | 9 | 108 | 3 | 6
CC(C)(Cc1ccccc1)NC(=O)C(=O)c1cn(CC(=O)N2CCOCC2)c2ccccc12 | -5 | 39* | 12 | 106 | 3 | 0
O=C(COc1ccccc1)NCC(=O)N/N=C/c1cccs1 | -3 | 55* | -4 | 93 | 0 | 3
O=C1C=C(Nc2ccccc2C(=O)O)c2ccccc2C1=O | -4 | 4 | -2 | 145 | 20 | 25
O=C(CCC1CCCC1)NNC(=O)c1ccc(F)cc1 | · | 50* | 4 | 94 | 0 | 1
CCOc1ccccc1NC(=O)c1cc(=O)[nH]c2ccc(S(=O)(=O)N3CCOCC3)cc12 | · | -4 | 3 | 120 | · | ·
O=C(CSc1nc2ccccc2c(=O)n1-c1ccccc1F)NC1CCS(=O)(=O)C1 (stereo unspecified) | · | 124* | 2 | 100 | 3 | 2
Cc1ccc(S(=O)(=O)/C(C#N)=C/c2c(N3CCN(C)CC3)nc3c(C)cccn3c2=O)cc1 | 0 | · | 6 | 101 | 40* | 29
COc1cc(NC(=O)Cn2c([N+](=O)[O-])cnc2C)c(OC)cc1Cl | -1 | -10 | -2 | 91 | 3 | -8
CCC(=S)/C=C1\Sc2ccc3ccccc3c2N1CCCS(=O)(=O)O | -68* | -4 | -4 | 98 | 14 | 26
Cc1nc2sc(-c3ccccc3)cc2c(=O)n1N | -32* | -1 | 1 | 111 | 12 | -5

Screening results: PubChem, several laboratories
